In the library only some 2% were active in any assay of this set; here they are far more common.
MCL1-BIM inh: disrupts human MCL1 binding to BIM-BH3 peptide. Q07820. GST-MCL1 / FITC-Bim-BH3 fluorescence polarization. inhibition, % at 10.9 µM. 0.68% of 320,000 active. AID 2057;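 active means inhibition above the mean inhibition of all tested compounds plus 3 SD, set per campaign, cut at about 40% in these data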;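 further: 0% = DMSO wells and 100% = unlabeled Bim-BH3 peptide control; higher means more loss of mP so more displacement of Bim peptide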
Target sequence (Q07820 whole entry, looked up): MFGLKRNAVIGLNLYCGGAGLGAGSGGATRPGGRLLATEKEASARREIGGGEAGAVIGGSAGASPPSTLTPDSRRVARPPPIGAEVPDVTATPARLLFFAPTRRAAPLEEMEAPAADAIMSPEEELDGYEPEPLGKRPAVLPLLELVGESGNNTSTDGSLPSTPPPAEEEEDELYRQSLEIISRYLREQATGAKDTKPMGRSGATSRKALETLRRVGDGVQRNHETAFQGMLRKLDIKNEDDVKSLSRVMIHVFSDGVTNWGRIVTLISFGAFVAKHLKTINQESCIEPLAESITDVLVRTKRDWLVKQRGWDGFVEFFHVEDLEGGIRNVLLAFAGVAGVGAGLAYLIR
Mcl1-Bid inh: disrupts binding of human Mcl-1 to Bid peptide. TR-FRET Mcl-1/Bid-Dy647 peptide binding, 1536-well. inhibition, % at 21.7 µM. 0.97% of 220,000 active. AID 1021;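 active means compounds that cut the binding signal by more than half at the single screening dose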;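 further: His-tagged Mcl-1 with europium anti-His antibody binding Bid BH3 peptide; 0% = Mcl-1 plus peptide wells and 100% = peptide-only wells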
Mcl1-Noxa inh: disrupts binding of human Mcl-1 to Noxa peptide; TR-FRET Mcl-1/Noxa peptide binding, 2 h; inhibition, % at 21.7 µM; 1.5% of 220,000 active;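 active means compounds that cut the protein-peptide binding signal by more than 50% relative to plate controls in a single-dose test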;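 further: His-tagged Mcl-1 with rhodamine Noxa BH3 peptide and terbium anti-His antibody; 0% = Mcl-1 plus Noxa peptide wells and 100% = peptide-only wells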
Bim-Mcl-1: disrupts Bim peptide binding to human Mcl-1; Q07820; Bead-based flow cytometry, Bim peptide-Mcl-1 binding; inhibition, % at 10 µM; 0.1% of 190,000 active; AID 1009; in the data active means inhibition above about 40%;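 further: 0% = no compound tracer wells and 100% = peptide blocker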
Numbers without * were called inactive.

For C/C(=N/NC(=O)c1ccc(Cl)s1)c1ccc(NC(=O)COc2ccc(Cl)cc2)cc1 the results were MCL1-BIM inh 4.1, Mcl1-Bid inh 54.6*, Mcl1-Noxa inh -68.6 and Bim-Mcl-1 -4.0.
Screening Cc1cc(C)n2nc(C)c(Br)c2n1 returned MCL1-BIM inh 6.9, Mcl1-Bid inh -11.8, Mcl1-Noxa inh 2.6 and Bim-Mcl-1 1.0.
Screening Cc1nn(C)cc1S(=O)(=O)N1CCN(Cc2ccccc2Cl)CC1 returned MCL1-BIM inh 7.6, Mcl1-Bid inh -49.6, Mcl1-Noxa inh 20.5 and Bim-Mcl-1 9.0.
For O=C(Nc1ccc2oc(-c3cccnc3)nc2c1)c1ccc2c(c1)OCCO2 the results were MCL1-BIM inh -66.9, Mcl1-Bid inh 40.5, Mcl1-Noxa inh 52.5* and Bim-Mcl-1 11.0.
`Cc1cc(C)c(NN=c2c(=O)c3ccccc3c2=O)c(C)c1` gave MCL1-BIM inh -6.0, Mcl1-Bid inh 6.3, Mcl1-Noxa inh 7.7 and Bim-Mcl-1 -2.0.
`Cc1ccccc1-n1nnnc1SCC(=O)c1c(N)n(C)c(=O)n(C)c1=O` gave MCL1-BIM inh -11.5, Mcl1-Bid inh -39.7 and Mcl1-Noxa inh 54.0*.
`Cc1ccc(CNc2ccccc2C(=O)O)s1` gave MCL1-BIM inh 12.7.
CCN(CC1CCCO1)C(=O)CCc1nnc(CCc2ccc(OC)cc2)o1 (stereo unspecified) was read as MCL1-BIM inh 3.6.
Screening CCCOc1ccc(C(=O)Nc2ccc(N(C)C)cc2)cc1 returned MCL1-BIM inh 7.3, Mcl1-Bid inh -27.4, Mcl1-Noxa inh 81.3* and Bim-Mcl-1 4.0.
`CN1C(=O)c2ccc(N(C)C)cc2C1=O` gave MCL1-BIM inh 35.5, Mcl1-Bid inh -19.6, Mcl1-Noxa inh -13.3 and Bim-Mcl-1 -4.0.
For CC1C(=O)NN=C1C(=O)N/N=C\c1ccc(O)cc1O (stereo unspecified) the results were MCL1-BIM inh 7.7, Mcl1-Bid inh -75.5, Mcl1-Noxa inh 74.4* and Bim-Mcl-1 1.0.
For O=C(COc1ncnc2cc([N+](=O)[O-])ccc12)NCc1ccc2c(c1)OCO2 the results were MCL1-BIM inh 8.7, Mcl1-Bid inh 11.9, Mcl1-Noxa inh 59.5* and Bim-Mcl-1 6.0.
`O=C(NC(=S)Nc1ccc2[nH]c(=O)[nH]c2c1)c1ccccc1[N+](=O)[O-]` gave MCL1-BIM inh 21.2.
`Cc1cc(C)cc(NC(=O)/C=C/c2ccc([N+](=O)[O-])s2)c1` gave MCL1-BIM inh -8.7, Mcl1-Bid inh -0.2, Mcl1-Noxa inh 19.6 and Bim-Mcl-1 7.0.
CCCCn1c(NCc2cccs2)nc2ccccc21 was read as MCL1-BIM inh 1.6, Mcl1-Bid inh -9.2, Mcl1-Noxa inh 50.5* and Bim-Mcl-1 0.0.
For COCCN=c1scc(-c2ccccc2)n1/N=C/c1c[nH]c2ccccc12 the results were MCL1-BIM inh -3.2, Mcl1-Bid inh -35.6, Mcl1-Noxa inh 17.5 and Bim-Mcl-1 -7.0.
CCOC(=O)c1c(C)[nH]c(C2=NNC(=NC3CC3)SC2)c1C was read as MCL1-BIM inh 4.2, Mcl1-Bid inh -32.9, Mcl1-Noxa inh 64.4* and Bim-Mcl-1 0.0.
COc1cc(S(=O)(=O)n2cnc3ccccc32)ccc1Br was read as MCL1-BIM inh -5.1.
`O=C(CC1Nc2cccc3cccc(c23)NC1=O)Nc1ccccc1` (stereo unspecified) gave MCL1-BIM inh 30.4, Mcl1-Bid inh -48.4, Mcl1-Noxa inh 54.0* and Bim-Mcl-1 -4.0.
For O=C(NCCc1ccccc1)c1ccc(NCC2CCCO2)c([N+](=O)[O-])c1 (stereo unspecified) the results were MCL1-BIM inh 5.4, Mcl1-Bid inh -22.7, Mcl1-Noxa inh -1.5 and Bim-Mcl-1 3.0.
For O=C1NN(c2cccc(Br)c2)C(=O)/C1=C/c1ccc(-c2cc([N+](=O)[O-])ccc2O)o1 the results were MCL1-BIM inh 21.2, Mcl1-Bid inh 98.1* and Mcl1-Noxa inh 100.6*.
For O=C(CCCSc1ccccc1)Nc1nc(-c2ccccn2)cs1 the results were MCL1-BIM inh 19.4, Mcl1-Bid inh -65.9, Mcl1-Noxa inh -62.6 and Bim-Mcl-1 -1.0.
CN(C)c1ccc(NS(=O)(=O)c2cc(Cl)ccc2Cl)cc1 was read as MCL1-BIM inh 20.4, Mcl1-Bid inh -51.0, Mcl1-Noxa inh 68.8* and Bim-Mcl-1 -4.0.
OCC[C@H]1C[C@H](O)[C@@H](O)[C@@]2(OCCCc3ccccc32)O1 was read as MCL1-BIM inh 9.5.
`Cc1[nH]n(-c2cccc3ccccc23)c(=O)c1C=Nc1ccc2[nH]c(=O)[nH]c2c1` gave MCL1-BIM inh 4.3, Mcl1-Bid inh -35.8, Mcl1-Noxa inh -3.7 and Bim-Mcl-1 -4.0.
Cc1ccc(-n2nc(-c3ccco3)cc2C(=O)O)c(C)c1 was read as Mcl1-Bid inh -41.7, Mcl1-Noxa inh 78.6* and Bim-Mcl-1 0.0.
Cc1ccc2nc(-c3ccc(N4C(=NC(=O)CCC(=O)O)SC5CS(=O)(=O)CC54)cc3)sc2c1 (stereo unspecified) was read as MCL1-BIM inh 6.7, Mcl1-Bid inh -10.6, Mcl1-Noxa inh 54.6* and Bim-Mcl-1 -6.0.
`N#Cc1ccc(-c2cccnc2)nc1SCC(=O)Nc1sc2c(c1C#N)CCC2` gave MCL1-BIM inh -50.8, Mcl1-Bid inh 40.3, Mcl1-Noxa inh 60.3* and Bim-Mcl-1 1.0.
CC(C)C(=O)N1CCN(c2ccccc2NC(=O)c2ccco2)CC1 was read as MCL1-BIM inh -5.1.
For O=C(O)c1ccccc1N/N=C/c1cc(Br)cc(Br)c1O the results were MCL1-BIM inh 15.0, Mcl1-Bid inh 19.7 and Mcl1-Noxa inh 82.7*.
For CCN(CC(=O)Nc1ccc(NC(C)=O)cc1)C(=O)CSc1ncnc2sc(C)c(C)c12 the results were MCL1-BIM inh 6.9.
Screening N#Cc1cccc(S(=O)(=O)NCC(=O)NCc2ccc3c(c2)OCO3)c1 returned MCL1-BIM inh 6.7.
Screening CCOc1ccc(C(=O)NCC2CCCN2S(=O)(=O)c2cccs2)cc1 (stereo unspecified) returned MCL1-BIM inh -3.4.
For Cc1cccc(SC2CCN(C(=O)C3CCC(=O)N(C4CC4)C3)CC2)c1 (stereo unspecified) the results were MCL1-BIM inh -3.4.
`Cc1ncoc1C(=O)N1CCCC(N2CCN(c3cccc(C(F)(F)F)c3)CC2)C1` (stereo unspecified) gave MCL1-BIM inh -3.1.
Screening Cc1ccc(-c2cc(C(=O)NC3=NCCS3)c3cc(Br)ccc3n2)o1 returned MCL1-BIM inh 23.6, Mcl1-Bid inh 51.3*, Mcl1-Noxa inh 102.0* and Bim-Mcl-1 8.0.
`CCN(CC)C(=O)c1sc2nc(N3CCOCC3)c3c(c2c1N)CCCC3` gave MCL1-BIM inh 10.8, Mcl1-Bid inh -24.7, Mcl1-Noxa inh 58.6* and Bim-Mcl-1 -1.0.
CC1=CC(=O)C=C(C)C1=NOC(=O)c1cccc([N+](=O)[O-])c1 was read as MCL1-BIM inh 5.7, Mcl1-Bid inh -10.4, Mcl1-Noxa inh 52.8* and Bim-Mcl-1 -3.0.
For CC(NC(N)=O)C(=O)Nc1ccc(Cl)c(S(=O)(=O)Nc2ccc(Br)cc2)c1 (stereo unspecified) the results were MCL1-BIM inh -1.5, Mcl1-Bid inh -4.4, Mcl1-Noxa inh 56.9* and Bim-Mcl-1 -1.0.

Source: PubChem BioAssay (several laboratories)
